Measured values: PubChem BioAssay (NCI)
About 79,000 compounds went through this panel and 15% of them were active in at least one assay; those are over-represented in the sample as a whole. Rule as the data show it: active = growth inhibition above about 70%; inactive = the rest.

Key:
[1] = NCI Yeast Anticancer Drug Screen. Data for the rad50 strain (AID 155);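 also: 0% = growth of vehicle-only cultures of the same strain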; details: S. cerevisiae rad50 strain growth inhibition; at 50.0 µM; active compounds read high
In short: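 Compounds were tested on a yeast strain with an engineered DNA damage repair alteration; the reported value is growth inhibition normalised to vehicle treatment.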

[2] = NCI Yeast Anticancer Drug Screen. Data for the mec2-1 strain (AID 157); details: S. cerevisiae mec2-1 strain, at 50.0 µM, active compounds read high
In short: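 Using mec2-1 yeast: add compound, measure growth, express inhibition versus vehicle-treated cultures.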

[3] = NCI Yeast Anticancer Drug Screen. Data for the sgs1 mgt1 strain (AID 161);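 also: 0% = growth of cultures given vehicle only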; details: S. cerevisiae sgs1 mgt1 strain, at 50.0 µM, active compounds read high
In short: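 Growth of a repair-deficient yeast mutant was monitored after compound treatment and expressed as inhibition relative to vehicle-treated cultures.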

[4] = NCI Yeast Anticancer Drug Screen. Data for the cln2 rad14 strain (AID 165);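 also: 0% = growth equal to vehicle treated cultures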; details: S. cerevisiae cln2 rad14 strain, at 50.0 µM, active compounds read high
In short: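 Yeast strain cln2 rad14, bearing defects in cell cycle control and DNA repair, serves as the test system; values reflect growth inhibition compared with vehicle.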

[5] = NCI Yeast Anticancer Drug Screen. Data for the bub3 strain (AID 167); details: S. cerevisiae bub3 mutant strain, at 50.0 µM, active compounds read high
In short: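 Growth of a checkpoint-deficient yeast mutant is measured after compound exposure. Values represent inhibition relative to vehicle.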

[6] = NCI Yeast Anticancer Drug Screen. Data for the mlh1 rad18 strain (AID 175); details: S. cerevisiae mlh1 rad18 strain growth inhibition; at 50.0 µM; active compounds read high
In short: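 Steps: expose repair-defective yeast to compound; measure growth; express inhibition against vehicle-treated controls.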

Measured: growth inhibition

C/C(=N\N=C(N)N)C(CN(CC(C)C)CC(C)C)C(=O)Nc1ccc(C)cc1C (configuration not stated)
inactive: [1] 7.6% | [2] 6.55% | [3] 10.3% | [4] 38.3% | [5] -3.85% | [6] 13.8%

CC(C)(C)c1ccc(SC(=O)Nc2cccc(Cl)c2Cl)cc1
inactive: [1] 8.35% | [2] 14.3% | [3] 18.1% | [4] 13.8% | [5] 24.4% | [6] 20.9%

Nc1cc2[nH]cnc2c(=O)[nH]1
inactive: [1] 27.4% | [2] 21.9% | [3] 32.4% | [4] 21.8% | [5] 7.9% | [6] 30.1%

Cc1onc(-c2ccccc2)c1C(=O)N1CCCN2C(=O)c3ccccc3C21 (configuration not stated)
inactive: [1] -0.3% | [2] -11.1% | [3] 15.8% | [4] 2% | [5] 22.3% | [6] 15.8%

O=C(O)/C=C/c1c2ccc(=O)c(O)c-2oc2c(O)c(O)ccc12
inactive: [1] 36.4% | [2] 24.4% | [3] 13.9% | [4] -23.9% | [5] 10.2% | [6] 44.8%

COc1ccc(Cl)cc1NC(=O)c1cccc([N+](=O)[O-])c1O
inactive: [1] -14.9% | [2] 8.95% | [3] 1.75% | [4] -8.55% | [5] 8.65% | [6] -78.4%

Cc1cc(C)c(NC(=O)NC2CCCCC2)cc1C
inactive: [1] 3.95% | [2] -9.3% | [3] 4.15% | [4] -1.6% | [5] 10.2% | [6] 34.9%

CCCCCCCCCCCCCCCCOC(=O)/C=C/c1ccccc1
inactive: [1] -8.35% | [2] -2.35% | [3] -7.45% | [4] -8.55% | [5] -12.3% | [6] 9.1%

COc1ccc(/C=C(/C#N)C(N)=O)c(OC)c1
inactive: [1] 1.85% | [2] -15.8% | [3] -34.1% | [4] -34.9% | [5] -31.8% | [6] 2.55%

Cc1cc(N(CCC#N)CCC#N)ccc1/C=C(\NC(=O)/C=C/c1ccccc1)C(=O)Nc1ccccc1Cl
inactive: [1] 32.3% | [2] 13.8% | [3] 42.1% | [4] 9.7% | [5] 1.2% | [6] 14.9%

C/C=C(\C(=C\C)c1ccc(OC(=O)c2ccccc2)c(C2CCCCC2)c1)c1ccc(O)c(C2CCCCC2)c1
inactive: [1] 49% | [2] 34.5% | [3] 44.9% | [4] 30.4% | [5] 2.95% | [6] 45.8%

CC(C)(C)CC(C)(O)C(=O)O (configuration not stated)
inactive: [1] 6.9% | [2] -18.9% | [3] -15.8% | [4] -1.45% | [5] -13.5% | [6] -3.55%

CC1CC(C)(C)NC(c2ccccc2)O1 (configuration not stated)
inactive: [1] 1.75% | [2] -5% | [3] 1.3% | [4] 10.1% | [5] -14.4% | [6] 29.4%

O=c1[nH]c2ccccc2nc1/C=C/NC(=S)Nc1ccccc1
inactive: [1] -11.4% | [2] -18.1% | [3] -20% | [4] 6% | [5] -0.95% | [6] -2.2%

N#CC(CCc1ccccc1)(c1ccccc1)c1ccccc1
inactive: [1] -15.5% | [2] -9.05% | [3] -5.85% | [4] -45.5% | [5] 9.5% | [6] -15.7%

CCC(=O)[C@@]1(OC(C)=O)CC[C@H]2[C@@H]3CCC4=CC(=O)CC[C@]4(C)[C@H]3CC[C@@]21C
inactive: [1] 28.1% | [2] 17.5% | [3] 30.9% | [4] 36.7% | [5] 26.9% | [6] 16%

NC(=O)c1cccc(F)c1
inactive: [1] 13.8% | [2] 5.3% | [3] -10% | [4] 10.2% | [5] 2.1% | [6] 14.9%

c1ccc2c(c1)CCCN2c1nc(N2CCCCC2)nc(N2CCOCC2)n1
inactive: [1] 12.9% | [2] -17.9% | [3] 22.6% | [4] 22.1% | [5] 11.6% | [6] 20.1%

CCOC(=O)C1CC(=O)C2/C(=C(\O)c3ccccc3)C=C([N+](=O)[O-])C1C2[N+](=O)[O-] (configuration not stated)
inactive: [1] 3% | [2] 3.65% | [3] -13.6% | [4] -1.25% | [5] 3.6% | [6] -1.2%

CC(C)Oc1c(NCCO)c2cc(Cl)ccc2oc1=O
inactive: [1] -3.5% | [2] 10.9% | [3] 20.5% | [4] -66.2% | [5] -1.1% | [6] -12.1%

Cc1cccc(C2=NC(=C3CCCCC3)C(=O)O2)c1
inactive: [1] 4.5% | [2] 6.6% | [3] 5.8% | [4] 12.2% | [5] 4% | [6] 20.9%

COCC(=O)C(C(C)=O)C(c1ccc(N(C)C)cc1)C(C(C)=O)C(=O)COC (configuration not stated)
inactive: [1] -12.2% | [2] -10.6% | [3] -12.7% | [4] -69.7% | [5] 2.8% | [6] -9.35%

N#CCC(=O)N1CCCCCCC1
inactive: [1] 20.4% | [2] -8.9% | [3] 2.7% | [4] 0% | [5] 6.05% | [6] 0%

O=C(O)c1c(Br)c(Br)c(Br)c(Br)c1C(=O)Nc1cc([N+](=O)[O-])ccc1O
inactive: [1] 14.2% | [2] -8.45% | [3] 8.9% | [4] 7.9% | [5] 4.05% | [6] 3.85%

CC1CCOC(c2ccc(C(C)C)cc2)O1 (configuration not stated)
inactive: [1] 8.4% | [2] -2.4% | [3] 2.9% | [4] -9.9% | [5] 9.45% | [6] -0.15%

OC(C#Cc1ccccc1)(C#Cc1ccccc1)/C=C/c1ccccc1
inactive: [1] 17.1% | [2] -5% | [3] -5.85% | [4] -7.95% | [5] -9.15% | [6] 11.5%

CCOC(=O)C12CCCCC1=CC1(CC2)SCCS1 (configuration not stated)
inactive: [1] -0.45% | [2] -9.95% | [3] -30.5% | [4] -1.35% | [5] 4.55% | [6] -15.6%

COC1=C(NCC(C)C)C(=O)C(OC)=C(NCC(C)C)C1=O
inactive: [1] -3.05% | [2] 8.75% | [3] 1.7% | [4] -57.7% | [5] 3.25% | [6] -12.1%

CCN1CCC(CC(c2ccccc2)c2ccccc2)C1 (configuration not stated)
inactive: [1] 19.4% | [2] -6.75% | [3] 34.2% | [4] -4.95% | [5] 10.1% | [6] 7%

OC(CNC1CCCCC1)(c1ccccc1)c1ccccc1
inactive: [1] -11.2% | [2] -8.35% | [3] 13.9% | [4] 10.8% | [5] 30.2% | [6] -20.6%

CN(C)CCNC1=CC(=O)c2nc3ccccc3c3ccnc1c23
inactive: [1] 37% | [2] 14.2% | [3] 26.8% | [4] 27.9% | [5] 33.6% | [6] 27.4%

Cc1noc2c1C(=O)CCC2
inactive: [1] -3.3% | [2] -5.45% | [3] 17.8% | [4] 11.2% | [5] 21.2% | [6] 7.05%

CCOC(=O)NC(=O)c1cn(C2OC(CO)C(O)C2O)c(=O)[nH]c1=O (configuration not stated)
inactive: [1] 10.3% | [2] -18.6% | [3] -16.6% | [4] -5.9% | [5] 28.6% | [6] 44.5%

CC1NC(=O)c2c(-c3ccccc3)nn(-c3ccccc3)c2NC1=O (configuration not stated)
inactive: [1] 1.35% | [2] -2.4% | [3] 11.8% | [4] -3.85% | [5] 3.15% | [6] -33.2%

CCOC(=O)CCC(NC(=O)c1ccc(NCc2ccc3nc(-c4ccccc4)c(Cl)nc3c2)cc1)C(=O)OCC (configuration not stated)
inactive: [1] 29.7% | [2] -3.85% | [3] -5.3% | [4] -5.6% | [5] 1.7% | [6] 4.3%

CCOc1ccccc1N=Nc1c(C)nc(N)nc1OCC
inactive: [1] 6.65% | [2] 6.65% | [3] 6.55% | [4] -30.1% | [5] 4% | [6] 14.9%

O=C(Nc1ccc(Cl)c(Cl)c1)OC1C=CS(=O)(=O)C1 (configuration not stated)
inactive: [1] -7.9% | [2] -5.95% | [3] -12.3% | [4] 7.7% | [5] 3.5% | [6] -0.15%
